PubChem BioAssay (NCI)
Compounds without any hit were thinned out: in the full panel of roughly 83,000, 20% have a hit.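 Cell lines were cultured in 96-well plates, exposed to a single compound concentration, and assessed for percent growth 48 hours later.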 Calls of active or inactive are those of the source. The calls were made as follows: active = growth percent below 10; inactive = the rest.

system: UO-31 renal; experiment: NCI-60 one-dose screen, 48 h (100 = growth as untreated, 0 = no growth, -100 = all killed); conditions: 10 µM unless noted

Row | Structure (SMILES) | growth
1 | Cc1ccc(S(=O)(=O)c2c(COC(=O)c3cccc(C)c3)c(-c3ccccc3)nn2C)cc1 | 103% (inactive)
2 | COc1ccc(-c2nc(N3CCN(C(=O)C4CCCCC4)CC3)c3c4c(sc3n2)CCCC4)cc1 | -7.01% (active)
3 | CC(=Nc1ccccc1)C1=C(O)C(Cc2ccc(F)cc2)NC1=O (stereo not drawn) | 44.3% (inactive)
4 | CCOc1ccccc1CN1CCc2nc3cc(C(C)(C)C)[nH]n3c(=O)c2C1 | 93.4% (inactive)
5 | COc1cc(C(=O)O/N=C(\N)Cc2cccc3ccccc23)cc(OC)c1OC | -44.3% (active)
6 | O=C1OC(c2ccccc2)(c2ccccc2)c2ccsc21 | 88.6% (inactive)
7 | COc1ccc2sc(N(Cc3cccnc3)C(=O)c3ccc(C#N)cc3)nc2c1 | 75.6% (inactive)
8 | O=C(NC1CCN(Cc2ccccc2)CC1)c1cc(C(=O)NC2CCN(Cc3ccccc3)CC2)cc(C(=O)NC2CCN(Cc3ccccc3)CC2)c1 | -29.8% (active)
9 | Oc1c(CN2CCN(c3ccccc3F)CC2)cc(Br)c2cccnc12 | -69.6% (active)
10 | O=C(Nc1ccc(Cl)cc1)N1CCN(c2ccc3nncn3n2)CC1 | 36.1% (inactive)
11 | Cc1[nH]c2ccccc2c(=O)c1CC=C(Cl)Cl | 20.4% (inactive)
12 | COc1ccc(C)c2sc(N(Cc3cccnc3)C(=O)c3ccc(C#N)cc3)nc12 | -50.8% (active)
13 | O=C(Cc1ccccc1)NC(c1ccc(Cl)cc1)c1c(O)ccc2ccccc12 (stereo not drawn) | -7.48% (active)
14 | CCOC(=O)C1=CN(C)C=C(C(=O)OCC)C1c1cc(Br)c(OCC)c(OC)c1 | 16.3% (inactive)
15 | COc1ccc(/C=C/C(=O)c2ccc3cc(OC)c(OC)cc3c2)cc1OC | 27.7% (inactive)
16 | CCC1=C[C@@H]2CN(C1)Cc1c([nH]c3ccccc13)[C@@](C(=O)OC)(c1cc3c(cc1OC)N(C)[C@H]1[C@@](O)(C(=O)OC)[C@H](OC(C)=O)[C@]4(CC)[C@@H]5C[C@@H]5CN5CC[C@]31[C@@H]54)C2 | 3.11% (active)
17 | COc1ccc(-c2nsc3c2NC(=O)CC3c2ccc3c(c2)OCCO3)cc1 (stereo not drawn) | 53.6% (inactive)
18 | CCCCNc1nc(NC(C)(C)C)nc(NC(C)(C)C)n1 | 37.4% (inactive)
19 | CCOc1ccc2nc(C)cc(Nc3ccc(Br)cc3)c2c1 | 92.1% (inactive)
20 | Cc1ccc(Nc2nc(N)c3ccccc3n2)cc1Cl | 57.2% (inactive)
21 | CCOC(=O)C1=C(C)N=c2s/c(=C\c3cc(Cl)ccc3O)c(=O)n2C1c1ccc(OC)cc1 (stereo not drawn) | 58.8% (inactive)
22 | COC(=O)[C@@H]1CCCN1C(=O)[C@H]1CCCN1C(=O)[C@@H](Cc1c[nH]c2ccccc12)NC(=S)Nc1cc(C(F)(F)F)cc(C(F)(F)F)c1 | 28.3% (inactive)
23 | COc1ccc(-c2cc(=O)c3c(OC)c4ccoc4c(/C=C/C=O)c3o2)cc1 | 44.1% (inactive)
